# Only some compounds are listed: those with a hit (about 2.8% of all), similar ones and a draw of the others.
# POLI inh: DNA polymerase iota (human) inhibition. Q9UNA4. Pol iota fluorescent replication assay, 10 min. Potency, µM (top dose mostly 115 µM), for inactives: at the top dose activity, negative = inhibition, actives largely listed as inhibitors. 1% of 390,000 active. AID 588590; note: potency is the fitted concentration of half-maximal effect
#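 Fluorescent replication assay read twice, at 0 min and 10 min after adding 50 nM (final) substrate. Enzyme (10 nM) and compounds were first incubated 15 min at room temperature; enzyme-free buffer wells were negative controls.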
# POLK inh: DNA polymerase kappa (human) inhibition; Q9UBT6; purified Pol kappa, fluorescent DNA synthesis assay, 10 min; Potency, µM (doses to about 107 µM), without a hit: at the top dose activity, negative = inhibition, hits mostly inhibitors; 0.53% of 400,000 active; AID 588579; note: potency is the fitted concentration of half-maximal effect; % is set by controls: 0 for no effect and ±100 for the full control effect
#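 Activity was followed as the change in fluorescence between reads at 0 and 10 min after starting the reaction with 50 nM substrate. Beforehand, 10 nM polymerase had been preincubated with compound for 15 min at room temperature.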
# PI5P4K alpha inh: PI5P4K alpha (human) kinase inhibition; 1.2% of 330,000 active; max response, %; P48426; PI5P4Kalpha enzyme, ADP-Glo luminescence, 60 min; hits give low values; active = max response of -50% or lower; inconclusive = between -30% and -50%; inactive = -30% or higher; note: value at the top dose of about 77 µM; % is set by controls: 0 for no effect and ±100 for the full control effect
#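 Reactions run in 0.038 M HEPES pH 7.4, 0.28 mM EGTA, 0.1% CHAPS and 5% DMSO, with PI5P4Kalpha, substrate, compound and 5 microM ATP final, one hour at room temperature. Readout is ADP-Glo luminescence.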
# Pol eta inh: blocks human DNA polymerase eta activity | Q9Y253 | recombinant Pol eta, fluorescent DNA replication assay | Potency, µM (top dose mostly 114 µM), for inactives: at the top dose activity change, negative = inhibition, hits mostly inhibitors | 1.2% of 390,000 active; note: potency is the fitted concentration of half-maximal effect; % is set by controls: 0 for no effect and ±100 for the full control effect
# Target sequence (Q9Y253 whole entry, looked up): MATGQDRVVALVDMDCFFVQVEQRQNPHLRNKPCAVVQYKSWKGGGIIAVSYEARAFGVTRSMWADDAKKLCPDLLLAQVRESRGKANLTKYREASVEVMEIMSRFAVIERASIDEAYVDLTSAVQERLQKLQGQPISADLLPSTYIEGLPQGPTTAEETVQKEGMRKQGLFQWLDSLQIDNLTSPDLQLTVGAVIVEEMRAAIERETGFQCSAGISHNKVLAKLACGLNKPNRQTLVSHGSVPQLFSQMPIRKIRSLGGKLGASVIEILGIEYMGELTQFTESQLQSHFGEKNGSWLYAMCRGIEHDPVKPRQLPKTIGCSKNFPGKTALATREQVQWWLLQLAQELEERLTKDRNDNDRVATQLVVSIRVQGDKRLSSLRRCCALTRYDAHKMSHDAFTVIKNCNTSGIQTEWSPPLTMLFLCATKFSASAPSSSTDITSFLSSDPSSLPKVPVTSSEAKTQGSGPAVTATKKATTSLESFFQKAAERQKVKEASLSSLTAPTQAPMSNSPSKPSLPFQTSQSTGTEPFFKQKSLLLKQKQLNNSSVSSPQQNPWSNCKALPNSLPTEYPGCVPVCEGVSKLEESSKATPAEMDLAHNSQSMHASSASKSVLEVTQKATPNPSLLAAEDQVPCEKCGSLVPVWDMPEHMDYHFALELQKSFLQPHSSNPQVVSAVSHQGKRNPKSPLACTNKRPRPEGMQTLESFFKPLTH
#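 Pol eta (10 nM) was preincubated with compounds for 15 min at room temperature, after which fluorescent replication substrate (50 nM final) was added to start the reaction. Fluorescence was read kinetically at 0 and 10 min.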
# WRN inhibitor: blocks human WRN helicase; Potency, µM (top dose mostly 114 µM), inactives show top-dose activity change, negative = inhibition, actives largely listed as inhibitors; Q14191; 0.46% of 360,000 active; WRN helicase unwinding, fluorescent forked duplex, kinetic; note: potency is the fitted concentration of half-maximal effect; % is set by controls: 0 for no effect and ±100 for the full control effect; nearly all actives have a fitted effect of over 55% in size
#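 Fluorescence dequenching readout, ex 525 nm/em 598 nm, kinetic mode: forked duplex DNA (100 nM final) with adjacent fluorophore and quencher unwound by WRN (20 nM final) with 2 mM ATP. Compound preincubation 15 min, room temperature.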
# POLB inh: blocks human DNA polymerase beta activity. 1.3% of 340,000 active. Potency, µM (highest dose often 114 µM), for inactives: top-dose activity change, negative = inhibition, hits mostly inhibitors. Pol beta primer extension/strand displacement, fluorescence kinetic. P06746; note: potency is the fitted concentration of half-maximal effect; % is set by controls: 0 for no effect and ±100 for the full control effect
#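 Kinetic readout of DNA synthesis with strand displacement by Pol beta. Compound and 10 nM enzyme sit 15 min at room temperature; 50 nM substrate starts the reaction, read immediately and at 10 min.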
# * marks the source's active call; other numbers are inactive results; ? = inconclusive; nt = no result shown; ! = not active in a repeat; [ ] = dose if it differs, or a comment. Unless noted, calls come from the whole dose curve; as a rule, active = well fitted curve in the direction sought with a large enough effect; inconclusive = small, poorly fitted or top-dose-only effect, or another doubt; inactive = no such curve, though single readings can be large; an effect the other way counts as inactive or inconclusive.
SMILES,POLI inh,POLK inh,PI5P4K alpha inh,Pol eta inh,WRN inhibitor,POLB inh
CC(=O)C1=C(c2ccc(Br)cc2)C(=O)c2ccccc2C1=O,3.55µM*,?,-5.0,-4.6%,?,19.0%
CCn1c(=S)[nH]c2c(=O)n(C)c(=O)n(C)c21,?,-7.5%,-69.4*,-1.6%,50.1µM*,nt
Oc1ccc(Cl)cc1N=Nc1ccccc1,26.3%,-2.5%,16.3,-16.4%,-1.4%,113.9%
O=C(Nc1ccccc1C(F)(F)F)C1CCN(S(=O)(=O)Cc2ccccc2)CC1,28.4%,-5.0%,nt,-15.4%,nt,-7.9%
COc1ccc(NC(=O)CSc2ccc(-c3sc(C)nc3C)nn2)cc1OC,?,-18.2%,-5.4,-7.3%,-0.7%,25.1µM*
CS(=O)(=O)Nc1cccc(C2=NN(S(C)(=O)=O)C(c3ccc4c(c3)OCO4)C2)c1 (stereo unspecified),18.2%,-9.5%,-7.6,-2.3%,11.4%,-28.3%
Cc1cc(=O)[nH]c(SCC(=O)N2CCc3ccccc3C2)n1,20.8%,0.0%,nt,-12.6%,-2.0%,1.0%
O=[N+]([O-])c1cc(CN2CCN(c3cccc(C(F)(F)F)c3)CC2)c2cccnc2c1O,84.3%,-26.4%,-68.0*,-23.5%,-10.5%,17.8µM*
Cc1ccc(C(C[N+](=O)[O-])n2nc(C)cc2C)cc1 (stereo unspecified),6.3%,-5.0%,6.1,-18.0%,?,-9.1%
O=C(NCc1ccco1)c1cc(-c2ccco2)on1,89.1µM*,-14.7%,nt,2.7%,-6.0%[57.1 µM],16.5%
COc1ccc(CN2C(=O)c3ccccc3C2c2nnnn2-c2ccc3c(c2)OCCO3)cc1OC (stereo unspecified),nt,nt,-2.3,nt,4.9%,nt
CCCCC(=O)c1ccc(O)cc1,43.8%,-2.2%,nt,-15.0%,-9.4%,-10.6%
CCCCC(=O)N(C)c1c(C)nc2ccc(C(=O)N3CCN(c4ccccc4)CC3)cn12,nt,nt,5.4,nt,-2.3%,nt
CC(=O)N(/N=C1\Sc2ccccc2C1=O)c1ccc(C)cc1C,25.1%,0.7%,1.5,-7.4%,-5.4%,3.1%
O=C(O)c1ccc(-c2nc(-c3cccc(C(F)(F)F)c3)cs2)cc1,32.8%,-2.9%,-17.7,-10.0%,-7.0%,8.4%
CCCCNc1ncnc2oc(-c3ccco3)c(-c3ccco3)c12,70.8µM*,?,nt,nt,nt,nt
COCCCNC(=O)Cn1c(=O)n(Cc2ccc(C(=O)NCc3ccc(C)cc3)cc2)c(=O)c2ccccc21,89.1µM*,-18.3%,nt,?,nt,?
Nc1c(C(=O)Nc2ccc(C(F)(F)F)cc2)sc2nc(-c3cccs3)ccc12,-6.3%,-31.4%,nt,-10.4%,nt,?
CCCCCC(=O)N1C[C@H](O)[C@@H](n2cc(-c3ccc(F)cc3)nn2)C[C@@H]1c1ccc(OC)cc1,nt,nt,3.5,-19.9%,-4.6%,nt
CCOCCCNc1nc2c(C)cccn2c(=O)c1/C=C1\SC(=S)N(CC(C)C)C1=O,18.7%,-19.1%,nt,-5.7%,-8.6%,-10.3%
O=c1c2c(O)cc(O)cc2oc2c(O)ccc(O[C@H]3O[C@@H](CO)[C@H](O)[C@@H](O)[C@@H]3O)c12,?,?,-56.2*,7.3%,-16.9%,nt
COc1ccccc1Nc1n[nH]c(=S)s1,36.6%,3.4%,-78.1*,-27.4%,?,31.4%
CCOC(=O)/C(=C\c1cccc(O)c1)c1nc2sc(C)c(C)c2c(=O)[nH]1,17.8µM*,-8.6%,?,-19.8%,?,-28.5%
O=C(COc1cccc2ccccc12)N/N=C/c1ccccc1OCc1ccc(C(=O)O)cc1,22.9%,-24.7%,-2.5,79.4µM*,-7.5%[11.6 µM],89.1µM*
O=[n+]1c2c(n([O-])c3cc(F)c(N4CCCC4)cc31)CCCC2,?,-11.4%,-1.2,?,?,-9.3%
SMILES,POLI inh,POLK inh,PI5P4K alpha inh,Pol eta inh,WRN inhibitor,POLB inh
CC(C)N(C)C1=CC(=O)C(N(C)C(C)C)=CC1=O,44.7µM*,?,4.2,7.5%,-34.1%,nt
CC(=O)N(/N=C1\Sc2ccccc2C1=O)c1ccccc1C,7.2%,0.9%,-3.1,20µM*,-8.3%[57.1 µM],-0.5%
CCc1ccccc1NC(=O)N1CCN(Cc2nc3ccc(C)cc3o2)CC1,0.6%,-6.3%[60.1 µM],nt,-5.0%,nt,27.6%
CCOC(=O)C1(Cc2cccc(F)c2)CCN(C(=O)C2CCOCC2)CC1,42.4%,5.6%,0.0,-20.8%,-0.3%,9.3%
O=C(N/N=C\C=C\c1ccco1)c1cc(-c2ccc3ccccc3c2)n[nH]1,31.6µM*,79.4µM*,-68.2*,50.1µM*,-12.8%[11.6 µM],15.8µM*
Nc1c(C(=O)Nc2nccs2)sc2nc(-c3cccs3)cc(C(F)(F)F)c12,-12.5%,1.0%,-16.3,?,-9.6%,44.7µM*
CC1CCCC(C)N1C(=O)COC(=O)CN1C(=O)c2ccccc2C1=O (stereo unspecified),55.7%,-9.0%,-3.3,-14.8%,2.6%,nt
COc1ccccc1N(CC(=O)NCCSCc1cccc(C)c1)S(=O)(=O)c1ccccc1,3.7%,-14.7%,3.5,-20.5%,?,-23.5%
CN(C)[C@H]1C(=O)C(C(=O)NCN2CCCC2)=C(O)[C@]2(O)C(=O)C3=C(O)c4c(O)cccc4[C@@](C)(O)[C@H]3C[C@@H]12,nt,4.74µM*,nt,nt,nt,nt
O=c1c(C/C=C/c2ccccc2)c(O)nc2n1CCCS2,?,-19.1%,-23.8,2.8%,-14.4%,25.7%
O=c1cc(-c2ccccc2)oc2cc(O[C@@H]3O[C@H](CO)[C@@H](O)[C@H](O)[C@H]3O)c(O)c(O)c12,nt,10µM*,nt,nt,nt,nt
COc1ccccc1-n1c(=O)c(C#N)c(-c2ccc([N+](=O)[O-])cc2)c2cc(C(=O)c3cc(F)ccc3O)cnc21,-17.9%,-0.4%,0.9,4.6%,9.1%,-0.9%
C=CCNC(=O)/C(C#N)=C\c1cc(Cl)c(O)c(OCC)c1,?,-4.2%,-58.6*,-13.7%,-10.9%,0.4%
O=C(COC(=O)c1ccc([N+](=O)[O-])o1)NCc1ccccc1,?,-24.1%,6.1,50.1µM*,-19.9%,nt
O=C(N/N=C/c1ccccn1)c1cc(-c2ccc3ccccc3c2)n[nH]1,?,-24.6%,?,?,?,20µM*
CCn1c(SCC(=O)Nc2ccc(-c3nc4ccc(C)cc4s3)cc2)nnc1-c1ccccc1,nt,nt,nt,nt,nt,7.94µM*
COc1cc(Cn2c3ccc(NC(=O)CCc4ccc(O)cc4)cc3c(=O)n2C)ccc1F,nt,nt,3.7,nt,3.2%[57.1 µM],nt
Cc1nc(SCC(N)=O)c([N+](=O)[O-])[nH]1,114.8%,5.8%,1.1,-12.4%,-1.1%,-11.3%
CS(=O)(=O)c1ccc(C(=O)OCC(=O)NCc2cccs2)cc1[N+](=O)[O-],?,-11.7%,6.3,44.7µM*,-7.9%[11.6 µM],nt

# Bioassay records deposited in PubChem by National Center for Advancing Translational Sciences (NCATS).
